57 compounds from PubChem BioAssay AID589 (National Center for Advancing Translational Sciences (NCATS), 2007) can be followed below.

“And” between values parts separate entries of the source, which are not always exact repeats. Identical values can stand only once. Hit rate of the full screen: of about 59,000 compounds, about 6,200 (11%) were called active. Inconclusive results (about 9%) are left out. Cut-off read from the data, not from the text of the source: active = max dye-equivalent concentration above about 10 nM; inconclusive = mostly about 1.1 nM to 9.6 nM; inactive = weaker than that. Shown is part of a subset that was picked to be rich in actives.

The assay can be described thus: qHTS Assay for Spectroscopic Profiling in 4-MU Spectral Region. Particulars: compound autofluorescence, 340/450 nm, 4-MU equivalents; active compounds read high. In a few lines:
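Compounds in 100 mM Tris, pH 8.0, sat 15 min at room temperature before fluorescence was read at 340 nm excitation/450 nm emission; a per-plate six-point 4-MU standard curve converted signals to dye-equivalent concentration at each compound concentration.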
For orientation: In qHTS, concentration-response curves come from the screen itself.
Take `CCOc1cc(CO)ccc1OCC(=O)N1CCCCC1`: the max dye-equivalent concentration entry is “inactive”.
As to `Cc1ccc2c(CSc3nncs3)cc(=O)oc2c1`, the max dye-equivalent concentration entry is “inactive”.
For `CCc1nc2ccccc2n(CCOCCOCCn2c(=O)c(CC)nc3ccccc32)c1=O`, the max dye-equivalent concentration was 3.4e-08 M (active).
For the compound `COC(=O)CCNc1ccc2c(c1)OCCO2`, the max dye-equivalent concentration entry is “inactive”.
As for `CCS(=O)(=O)NCCc1ccc(OC)c(OC)c1`, the entry is “inactive”; as for `CNc1nc(-c2ccccc2OC)nc2ccccc12`, “inactive”.
Turning to `N#CC1=C(N)C(C#N)(C#N)[C@H](c2ccsc2)[C@H]2COCC=C12`, the max dye-equivalent concentration is 1.3e-08 M (active).
Turning to `COc1ccc(Cc2nnnn2CC(=O)O)cc1`, the max dye-equivalent concentration result is “inactive”.
Then `C=CCn1c(=O)c2ccccc2n2c(SCC(=O)N3CCCc4ccccc43)nnc12`, with “inactive”; and `COc1cccc(CN2C(=O)CCC2(C)C(=O)NC2CCCCCC2)c1` (configuration not stated), with “inactive”.
As for `Cc1cc(C)nc(N2CCN(c3ncnc4c3oc3ccccc34)CC2)n1`, the max dye-equivalent concentration result was “inactive”.
As for `NC(=O)CSC1=Nc2ccccc2C2=NC(CCC(=O)NCc3ccc(F)cc3)C(=O)N12` (configuration not stated), the figure is 4.6e-07 M (active).
Regarding `COc1c(C)c2c(c(O)c1C/C=C(\C)CCC(=O)O)C(=O)OC2`, the max dye-equivalent concentration was 7e-08 M (active) and 1.5e-08 M (active).
In the case of `CCOC(=O)c1ccc(CS(=O)c2ccc(Cl)cc2)o1` (configuration not stated), the max dye-equivalent concentration result is “inactive”.
In the case of `COc1c(F)c(F)c(-c2csc(N)n2)c(F)c1F`, the max dye-equivalent concentration was 1.5e-08 M (active).
With `CCOc1ccc(-n2c(SC(C)C(=O)OC)nc3c(c2=O)SCC3)cc1` (configuration not stated), the max dye-equivalent concentration result is “inactive”.
Turning to `CC(=O)N1CCC2(CCCN(c3ncccn3)C2)CC1`, the max dye-equivalent concentration entry was “inactive”.
`C=CCn1c2ccccc2c2nnc(SC(CC)C(=O)Nc3nc(C)c(C(=O)OCC)s3)nc21` (configuration not stated): the max dye-equivalent concentration was 4.6e-08 M (active).
Regarding `O=C(C1CCN(S(=O)(=O)c2cccs2)CC1)N1CCCCCC1`, the max dye-equivalent concentration entry is “inactive”.
For the compound `Cc1ccnc(NC(=O)c2ccc(NC(=O)c3ccco3)cc2)c1`, the max dye-equivalent concentration entry was “inactive”.
Turning to `COc1ccc(OC)c(S(=O)(=O)Nc2ccccc2F)c1`, the max dye-equivalent concentration was 6.6e-08 M (active).
On to `O=C(OC(C(=O)NC1CCCC1)c1ccc(F)cc1)c1ccno1` (configuration not stated), for which the max dye-equivalent concentration result was “inactive”.
Then `COc1cc(C2C(C#N)=C(C)NC3=C2C(=O)CC(C)(C)C3)ccc1O` (configuration not stated), with 1.3e-08 M (active).
As for `Clc1ccccc1-c1cc(NCCN2CCOCC2)ncn1`, the entry is “inactive”; as for `CC(=NCC1CCCO1)c1c(O)[nH]c(=O)[nH]c1=O` (configuration not stated), “inactive”; as for `CCCCCCC(=O)N(O)C1CC(=O)N(c2ccccc2)C1=O` (configuration not stated), “inactive”.
For the compound `O=C(CC1N=C2c3ccccc3N=C(SCc3ccccc3Cl)N2C1=O)NCc1ccco1` (configuration not stated), the max dye-equivalent concentration is 1.8e-08 M (active).
With `O=c1cc(CO)oc(CN2CCC(Cc3ccccc3)CC2)c1O`, the max dye-equivalent concentration result is “inactive”.
In the case of `O=C(O)[C@@H](O)Cc1ccccn1`, the max dye-equivalent concentration result was “inactive”.
As for `CCOC(=O)CCc1c(C)c(C#N)c2[nH]c3ccccc3n2c1=O`, the max dye-equivalent concentration was 5.3e-06 M (active).
Consider `NC(=NC(=O)c1ccccc1)C1=C(O)CCC1=O`, for which the max dye-equivalent concentration entry was “inactive”.
As for `C=CCNC(=O)CCCC(=O)NCC=C`, the max dye-equivalent concentration entry is “inactive”.
Regarding `O=C(CSc1n[nH]c(-c2cccnc2)n1)Nc1ccnc2ccccc12`, the max dye-equivalent concentration entry was “inactive”.
As for `CCC1=C/C(=C\c2ccc3c(c2)OCO3)C(=O)S1`, the max dye-equivalent concentration entry is “inactive”.
`O=C(c1ccncc1)N1CCC2(CCCN(C(c3ccccc3)c3ccccc3)C2)CC1`: the max dye-equivalent concentration result is “inactive”.
Then `O=C1CC(c2cccc(F)c2)C2=C(CCCC2=O)N1` (configuration not stated), with “inactive”; and `Cc1ccc(-n2nc(-c3ccco3)cc2C(=O)NCc2cccnc2)cc1`, with “inactive”.
On to `Cc1ccc(C(CC(=O)O)Nc2nc(N3CCCCC3)nc(N3CCCCC3)n2)cc1` (configuration not stated), for which the max dye-equivalent concentration entry is “inactive”.
As for `CCc1c(C)nc(N)n2c(SCC(=O)N3CCN(c4ccccc4)CC3)nnc12`, the max dye-equivalent concentration result was “inactive”.
As to `O=C(Nc1ccc(S(=O)(=O)N2CCCC2)cc1Cl)C1=COCCO1`, the max dye-equivalent concentration result was “inactive”.
Then `CC(C)(C)NC(=O)NC(=O)COC(=O)Cn1c(C(F)(F)F)nc2ccccc21`, with “inactive”; and `COc1ccc(-n2c(C)nc3c(cnn3-c3ccccc3)c2=O)cc1`, with “inactive”.
Consider `CCc1cc2c(=O)c(-c3ccon3)c(N)oc2cc1OC`, for which the max dye-equivalent concentration entry was “inactive”.
Regarding `CCOC(=O)N1CCN(CC(=O)c2ccc3c(c2)CCN3)CC1`, the max dye-equivalent concentration is 1.2e-08 M (active).
For `O=C(Nc1ncccn1)c1cccs1`, the max dye-equivalent concentration entry was “inactive”.
For `COc1ccccc1Nc1ncnc2c1oc1ccccc12`, the max dye-equivalent concentration was 7.3e-08 M (active).
`O=C1CC2(CCCCC2)Oc2ccc(OCC(=O)N3CCOCC3)cc21`: the max dye-equivalent concentration is 1.2e-06 M (active).
Then `O=C(O)C1CCCN1S(=O)(=O)c1ccc2c(c1)CCC2` (configuration not stated), with “inactive”.
With `COC(=O)c1ccc(Oc2nc(NC(C)C)nc(SC)n2)cc1`, the max dye-equivalent concentration result was “inactive”.
Turning to `CCOC(=O)CCc1c(C)c2ccc(OCc3nn[nH]n3)c(C)c2oc1=O`, the max dye-equivalent concentration is 2.4e-08 M (active).
Take `COc1ccccc1CNc1cc(-c2ccccc2CN(C)C)ncn1`: the max dye-equivalent concentration entry is “inactive”.
In the case of `C=CCN(c1ccc(C(N)=O)cc1)S(C)(=O)=O`, the max dye-equivalent concentration result was “inactive”.
For the compound `Cc1ccc(Cc2cncc(O)c2)cc1S(=O)(=O)O`, the max dye-equivalent concentration entry is “inactive”.
Regarding `O=C(c1ccco1)N1CCC[C@@]2(CCN(Cc3nccs3)C2)C1`, the max dye-equivalent concentration result is “inactive”.
Take `CCOC(=O)CSc1nnc(NC(=O)c2cccc(S(=O)(=O)N3CCCCC3)c2)s1`: the max dye-equivalent concentration entry was “inactive”.
With `Cn1cc(-c2nc3cncnc3n(-c3ccccc3)c2=O)c2ccccc21`, the max dye-equivalent concentration result is “inactive”.
In the case of `CCCCOc1ccc(-c2ncc(C(=O)OCC)c(N)n2)cc1`, the max dye-equivalent concentration entry was “inactive”.
